Where “and” joins values, the source holds several entries; their conditions need not be identical. Equal entries are not always repeated. Results filed as inconclusive are left out. The source holds several records for some structures; these can differ, active in one and inactive in another. Calls of active or inactive are those of the source. Unless noted, calls come from the whole dose curve.
Legend:
[1] = Nuclear factor erythroid 2-related factor 2/antioxidant responsive element (Nrf2/ARE) small molecule agonists: qHTS cell viability counter screen in human keratinocytes (AID 1919968; active = well fitted curve in the direction sought with a large enough effect in the repeat runs; an effect the other way counts as inactive or inconclusive; note: nearly all actives have a fitted effect of over 55% in size; note: potency is the fitted concentration of half-maximal effect)
In short: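 Viability counter-screen: KeratinoSens reporter cells, DMSO-delivered compounds, 23 h at 37 C, CellTiter-Fluor fluorescence.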

[2] = Nuclear factor erythroid 2-related factor 2/antioxidant responsive element (Nrf2/ARE) small molecule agonists: luciferase reporter gene qHTS assay in human keratinocytes (AID 1919969); note: nearly all actives have a fitted effect of over 35% in size; note: potency is the fitted concentration of half-maximal effect
[3] = target: Gonadotropin-releasing hormone receptor (Homo sapiens) (UniProt P30968); experiment: Human gonadotropin-releasing hormone receptor (GnRHR) small molecule agonists, calcium flux assay in GnRHR-HEK293 cells (AID 1920063); note: nearly all actives have a fitted effect of over 35% in size
In short: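 Tox21-format agonist screen using human GnRHR-expressing HEK293 cells and a fluorescent calcium dye; kinetic 3-min fluorescence reading after compound addition, 15-point concentration series run in triplicate.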

[4] = target: KiSS-1 receptor (Homo sapiens) (UniProt Q969F8); experiment: Human kisspeptin (KISS1R) small molecule agonists, calcium flux assay in KISS1R-HEK293 cells (AID 1920064; active = well fitted curve in the direction sought with a large enough effect in the repeat runs; an effect the other way counts as inactive or inconclusive)
In short: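 Intracellular calcium mobilization in KISS1R-HEK293 cells was recorded by fluorescence (Ex/Em 480/540) for 3 min following compound addition to cells pre-loaded 1 h with calcium dye.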

[5] = G protein-coupled receptor (GPCR) small molecule agonists, calcium flux assay: HEK293 wild type cell line counter screen (AID 1920065)
In short: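 In this agonist-mode screen, ATP is the positive control and DMSO the vehicle. Cells grow 18 h before a 1 h dye incubation at 37 C; signal is taken at Ex/Em 480/540 over 3 min.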

[6] = p53 small molecule agonists, cell-based qHTS assay with rat liver microsomes: qHTS cell viability counter screen (AID 1963580); note: nearly all actives have a fitted effect of over 45% in size
In short: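 p53RE-bla HCT-116 cells were exposed 16 h at 37 C to compounds with rat liver microsomes (0.5 mg/mL) and NADPH (0.5 mg/mL). Viability was measured in the same wells as ATP content by CellTiter-Glo luminescence.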

[7] = p53 small molecule agonists, cell-based qHTS assay: qHTS cell viability counter screen (AID 1963581); note: nearly all actives have a fitted effect of over 45% in size; note: potency is the fitted concentration of half-maximal effect
In short: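 Compounds are pinned onto HCT-116 p53RE-bla cells and left 16 h at 37 C. Following the reporter FRET read, ATP is quantified by CellTiter-Glo luminescence after 30 min at room temperature.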

[8] = target: 5-hydroxytryptamine receptor 2A (Homo sapiens) (UniProt P28223); experiment: 5-hydroxytryptamine receptor 2A (HTR2A) small molecule antagonists, cell-based qHTS assay (AID 1963586); note: nearly all actives have a fitted effect of over 45% in size
In short: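 Antagonist-mode intracellular calcium assay: DOI (4 nM) added after 5 min compound pre-incubation at room temperature to dye-loaded HTR2A-CHO cells. Fluorescence followed for 3 min, sampled every second.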

[9] = target: 5-hydroxytryptamine receptor 2A (Homo sapiens) (UniProt P28223); experiment: 5-hydroxytryptamine receptor 2A (HTR2A) small molecule agonists, cell-based qHTS assay (AID 1963587); note: nearly all actives have a fitted effect of over 30% in size
In short: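 CHO cells stably expressing human HTR2A, plated 18 h, loaded with calcium dye 1 h at 37 C. Agonist mode: compounds added and intracellular calcium fluorescence recorded kinetically for 2 min at 1 sec intervals.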

[10] = target: Muscarinic acetylcholine receptor M1 (Homo sapiens) (UniProt P11229); experiment: Cholinergic receptor muscarinic 1 (CHRM1) small molecule antagonists, cell-based qHTS assay (AID 1963588); note: nearly all actives have a fitted effect of over 40% in size
In short: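 CHRM1-CHO calcium-flux assay, antagonist mode. Cells were seeded 18 h, dye-loaded 1 h at 37 C and given compound for 5 min at RT, then acetylcholine was added at 50nM. FDSS fluorescence was read 3 min; 15 concentrations, three runs.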

[11] = target: Muscarinic acetylcholine receptor M1 (Homo sapiens) (UniProt P11229); experiment: Cholinergic receptor muscarinic 1 (CHRM1) small molecule agonists, cell-based qHTS assay (AID 1963589); note: nearly all actives have a fitted effect of over 35% in size; note: potency is the fitted concentration of half-maximal effect
In short: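 Stable CHRM1-CHO cells (human receptor) were incubated 18 h, dye-loaded for 1 h at 37 C and exposed to test compounds for agonist activity, with calcium-dependent fluorescence followed kinetically.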

[12] = cAMP Responsive Elements (CRE) small molecule agonists, cell-based qHTS assay (AID 1963590)
In short: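 FRET-based beta-lactamase readout (LiveBLAzer B/G, 2 h RT) quantified CRE activation in HEK 293T CRE-bla cells after 3 h treatment with DMSO-dissolved compounds.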

[13] = cAMP Responsive Elements (CRE) small molecule antagonists, cell-based qHTS assay (AID 1963591; active = well fitted inhibition curve with a large enough effect in the signal ratio in the repeat runs, not every such curve was filed as active; the % refers to the signal ratio)
In short: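 qHTS in CRE-bla HEK 293T cells: compound in DMSO, then 0.25 uM NKH477 (final), 3 h at 37 °C/5% CO2; beta-lactamase FRET read-out after 2 h substrate incubation.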

[14] = target: Beta-2 adrenergic receptor (Homo sapiens) (UniProt P07550); experiment: Adrenergic beta2 receptor (ADRB2) small molecule antagonists, cell-based qHTS assay (AID 1963592); note: series mostly up to about 92 µM; nearly all actives have a fitted effect of over 50% in size
In short: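 Cells (CHO, stable ADRB2 overexpression) incubated 18-20hr at 37C; compounds added from DMSO; agonist mix (1nM isoproterenol, 100uM IBMX, 25uM Ro-20-1724) added; 0.5hr RT; d2-cAMP and anti-cAMP-cryptate added; 1hr RT; 665/615 nm read.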

[15] = target: Beta-2 adrenergic receptor (Homo sapiens) (UniProt P07550); experiment: Adrenergic beta2 receptor (ADRB2) small molecule agonists, cell-based qHTS assay (AID 1963593);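 note: CHO cells stably overexpressing human ADRB2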
In short: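 CHO cells stably over-expressing ADRB2 were plated overnight at 37C, then dosed with compounds plus a stimulation mix containing 100uM IBMX and 25uM Ro-20-1724 for 0.5hr at room temperature. cAMP was measured by HTRF competition, 1hr.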

[16] = target: D(2) dopamine receptor (Homo sapiens) (UniProt P14416); experiment: Dopamine D2 receptor (DRD2) small molecule agonists, cell-based qHTS assay (AID 1963594); note: nearly all actives have a fitted effect of over 35% in size
In short: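 HEK293 cells stably expressing human DRD2, pre-treated with PDE inhibitor Ro20-1724 (0.1 mM final) and compound 10 min at room temperature, then stimulated with NKH477 (200nM […]) for 30 min. cAMP read by HTRF (665/620 nm).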

[17] = target: D(2) dopamine receptor (Homo sapiens) (UniProt P14416); experiment: Dopamine D2 receptor (DRD2) small molecule antagonists, cell-based qHTS assay (AID 1963595; active = well fitted inhibition curve with a large enough effect in the signal ratio in the repeat runs, with a control signal flat; the % refers to the signal ratio)
In short: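 HTRF cAMP read-out at 665 and 620 nm emission (340 nm excitation). Antagonist mode: compounds were tested against 12 nM quinpirole in DRD2-HEK293 cells, with 200 nM NKH477 raising cAMP and 0.1 mM Ro20-1724 blocking its breakdown.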

[18] = p53 small molecule agonists, cell-based qHTS assay with human liver microsomes (AID 1963577)
In short: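 p53RE-bla cells, 4,000/well, compound added after 5 h, with human liver microsomes 0.5 mg/mL and NADPH 0.5 mg/mL final; 16 h at 37 C, then LiveBLAzer 2 h RT, fluorescence.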

[19] = p53 small molecule agonists, cell-based qHTS assay with rat liver microsomes (AID 1963578)
In short: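 p53RE-bla cells, 4,000/well, pre-incubated 5 h, then given compounds plus rat liver microsomes (0.5 mg/mL final) and NADPH (0.5 mg/mL final). Incubation 16 h at 37 C; beta-lactamase reporter read by LiveBLAzer fluorescence after 2 h at room temperature.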

[20] = p53 small molecule agonists, cell-based qHTS assay with human liver microsomes: qHTS cell viability counter screen (AID 1963579); note: nearly all actives have a fitted effect of over 45% in size
In short: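 p53RE-bla cells, 4,000/well, dosed 5 hours after plating, with human liver microsomes (0.5 mg/mL final) plus NADPH (0.5 mg/mL final), 16 hours at 37 C. Viability read as CellTiter-Glo luminescence after 30 min at room temperature.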

Measured: Potency

Chain of KiSS-1 receptor (Homo sapiens) (Q969F8 whole entry, looked up): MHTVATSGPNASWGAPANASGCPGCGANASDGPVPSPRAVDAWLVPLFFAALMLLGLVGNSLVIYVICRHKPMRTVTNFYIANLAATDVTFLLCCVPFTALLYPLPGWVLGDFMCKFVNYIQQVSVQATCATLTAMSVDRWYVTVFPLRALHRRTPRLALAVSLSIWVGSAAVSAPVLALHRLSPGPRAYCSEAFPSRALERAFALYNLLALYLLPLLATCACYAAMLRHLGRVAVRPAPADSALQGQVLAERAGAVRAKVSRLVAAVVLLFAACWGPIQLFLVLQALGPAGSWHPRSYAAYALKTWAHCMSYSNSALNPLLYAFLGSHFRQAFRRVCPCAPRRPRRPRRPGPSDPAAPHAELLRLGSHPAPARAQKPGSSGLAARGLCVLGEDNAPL
Chain of D(2) dopamine receptor (Homo sapiens) (P14416 whole entry, looked up): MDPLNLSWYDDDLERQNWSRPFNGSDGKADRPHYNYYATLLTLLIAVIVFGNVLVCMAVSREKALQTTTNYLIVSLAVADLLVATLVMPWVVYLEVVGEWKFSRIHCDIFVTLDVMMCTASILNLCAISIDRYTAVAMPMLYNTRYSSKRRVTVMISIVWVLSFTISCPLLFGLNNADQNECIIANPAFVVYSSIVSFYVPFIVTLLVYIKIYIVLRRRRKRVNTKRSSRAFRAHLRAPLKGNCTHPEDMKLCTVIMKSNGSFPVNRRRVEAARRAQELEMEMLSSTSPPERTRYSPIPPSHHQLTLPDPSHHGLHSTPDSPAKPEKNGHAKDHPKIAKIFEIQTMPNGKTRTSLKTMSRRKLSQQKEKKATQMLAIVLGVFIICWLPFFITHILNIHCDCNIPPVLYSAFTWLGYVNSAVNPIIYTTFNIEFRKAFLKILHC
Chain of Gonadotropin-releasing hormone receptor (Homo sapiens) (P30968 whole entry, looked up): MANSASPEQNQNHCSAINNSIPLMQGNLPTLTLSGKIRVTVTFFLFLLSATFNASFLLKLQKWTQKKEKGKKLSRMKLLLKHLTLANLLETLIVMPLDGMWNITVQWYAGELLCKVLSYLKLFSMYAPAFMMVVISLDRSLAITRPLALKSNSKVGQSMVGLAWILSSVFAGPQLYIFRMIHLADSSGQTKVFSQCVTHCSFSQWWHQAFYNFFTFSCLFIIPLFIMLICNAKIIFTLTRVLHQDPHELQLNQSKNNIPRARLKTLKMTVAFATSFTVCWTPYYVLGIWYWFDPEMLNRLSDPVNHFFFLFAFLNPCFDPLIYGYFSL
Chain of Muscarinic acetylcholine receptor M1 (Homo sapiens) (P11229 whole entry, looked up): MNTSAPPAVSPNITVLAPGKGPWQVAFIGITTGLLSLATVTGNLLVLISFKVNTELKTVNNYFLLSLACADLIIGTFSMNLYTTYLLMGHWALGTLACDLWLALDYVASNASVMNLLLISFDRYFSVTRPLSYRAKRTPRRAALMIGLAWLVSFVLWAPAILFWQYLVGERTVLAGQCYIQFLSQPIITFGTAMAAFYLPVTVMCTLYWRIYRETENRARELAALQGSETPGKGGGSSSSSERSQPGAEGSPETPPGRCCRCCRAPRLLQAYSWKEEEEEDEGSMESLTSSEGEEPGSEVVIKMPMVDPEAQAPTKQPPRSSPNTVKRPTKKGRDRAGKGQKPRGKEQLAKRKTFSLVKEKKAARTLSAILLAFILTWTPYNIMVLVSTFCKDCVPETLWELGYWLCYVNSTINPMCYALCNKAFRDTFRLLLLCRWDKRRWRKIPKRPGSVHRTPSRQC
Chain of Beta-2 adrenergic receptor (Homo sapiens) (P07550 whole entry, looked up): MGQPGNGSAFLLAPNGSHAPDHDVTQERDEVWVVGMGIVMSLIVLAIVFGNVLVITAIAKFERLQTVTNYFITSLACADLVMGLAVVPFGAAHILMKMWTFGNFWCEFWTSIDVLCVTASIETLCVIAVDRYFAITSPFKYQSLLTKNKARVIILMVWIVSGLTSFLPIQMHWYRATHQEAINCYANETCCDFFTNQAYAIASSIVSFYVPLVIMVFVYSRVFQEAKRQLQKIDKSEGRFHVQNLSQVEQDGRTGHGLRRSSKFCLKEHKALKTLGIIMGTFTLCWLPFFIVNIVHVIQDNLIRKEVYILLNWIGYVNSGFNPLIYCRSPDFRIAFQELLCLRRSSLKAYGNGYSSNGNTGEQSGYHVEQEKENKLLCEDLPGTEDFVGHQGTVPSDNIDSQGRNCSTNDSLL
Chain of 5-hydroxytryptamine receptor 2A (Homo sapiens) (P28223 whole entry, looked up): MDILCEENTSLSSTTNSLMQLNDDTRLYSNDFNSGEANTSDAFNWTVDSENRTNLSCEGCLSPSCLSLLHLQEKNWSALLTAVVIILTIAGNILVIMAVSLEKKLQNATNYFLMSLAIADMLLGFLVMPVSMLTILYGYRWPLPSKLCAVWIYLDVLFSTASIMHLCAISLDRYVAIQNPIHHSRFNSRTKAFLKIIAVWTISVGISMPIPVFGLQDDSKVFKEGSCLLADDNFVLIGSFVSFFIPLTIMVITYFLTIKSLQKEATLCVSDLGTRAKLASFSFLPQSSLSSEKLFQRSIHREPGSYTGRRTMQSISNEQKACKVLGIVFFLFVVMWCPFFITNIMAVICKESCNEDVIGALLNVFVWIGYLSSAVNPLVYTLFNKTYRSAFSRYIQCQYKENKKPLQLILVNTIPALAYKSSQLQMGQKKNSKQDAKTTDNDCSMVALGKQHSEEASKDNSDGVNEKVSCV

CN(C)C(=O)Cl
45.7 µM (active) and inactive: [7]
not listed: [18] | [19] | [20]
inactive: all other assays above

COc1cccc(C=O)c1
not listed: [5] | [11] | [15]
inactive: all other assays above

CC(=O)C=C(C)C
not listed: [18] | [19] | [20]
inactive: all other assays above

c1ccc(N=NNc2ccccc2)cc1
active: [2] 28.3 µM and 61.1 µM
not listed: [5] | [8] | [15]
inactive: all other assays above

C[C@]12C=CC3=C4CCC(=O)C=C4CC[C@H]3[C@@H]1CC[C@@H]2O
active: [2] 27.1 µM and 58 µM
inactive: [1] | [3] | [4] | [5] | [20] | [7] | [14] | [15] | [16]

ClC(Cl)=C(c1ccc(Cl)cc1)c1ccc(Cl)cc1
active: [1] 39.5 µM
not listed: [4]
inactive: all other assays above

CC(C)C#N
not listed: [6] | [16] | [18] | [19]
inactive: all other assays above

CCCC(=O)Cl
not listed: [4]
inactive: all other assays above

Oc1c(Br)cc(Br)cc1Br
not listed: [6] | [15] | [18] | [19]
inactive: all other assays above

N#Cc1ccncc1
not listed: [5] | [6] | [7] | [16]
inactive: all other assays above

COC(=O)C(Cl)C(=O)OC
not listed: [4] | [17]
inactive: all other assays above

C[N+](C)(C)Cc1ccccc1
active: [11] 3.07 µM and 5.49 µM
not listed: [5] | [6] | [13] | [18] | [19]
inactive: all other assays above

CCNc1nc(Cl)nc(NC(C)(C)C#N)n1
not listed: [5] | [7] | [19] | [20]
inactive: all other assays above

C=CC(C)=O
active: [2] 5.97 µM
not listed: [5] | [16]
inactive: all other assays above

Oc1ccccc1Cl
not listed: [5] | [12] | [13]
inactive: all other assays above

O=[N+]([O-])c1cc(Cl)ccc1Cl
not listed: [5]
inactive: all other assays above

— PubChem BioAssay (Tox21)
